The results in this text go back to PubChem BioAssay (NCI).

Assay [1] is described as follows: NCI Yeast Anticancer Drug Screen. Data for the rad50 strain (AID 155).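 Also: 0% = growth of vehicle-only cultures of the same strain.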 The following applies: S. cerevisiae rad50 strain growth inhibition; at 50.0 µM; active compounds read high. The procedure, abridged:
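Growth of the mutant yeast was measured after compound exposure and referenced to vehicle-treated cultures.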

Assay [2] can be described thus: NCI Yeast Anticancer Drug Screen. Data for the mec2-1 strain (AID 157). The following applies: S. cerevisiae mec2-1 strain, at 50.0 µM, active compounds read high. The method in brief:
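Each compound was tested on mec2-1 yeast, a strain altered in DNA damage repair or cell cycle control. Growth inhibition is reported relative to vehicle.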

The nature of assay [3]: NCI Yeast Anticancer Drug Screen. Data for the sgs1 mgt1 strain (AID 161).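 Also: 0% = growth of cultures given vehicle only.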 Conditions: S. cerevisiae sgs1 mgt1 strain, at 50.0 µM, active compounds read high. The method in brief: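 Inhibition of yeast growth, normalised to vehicle-treated controls, is reported for a strain bearing genetic alterations in DNA damage repair.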
Assay [4] in a line: NCI Yeast Anticancer Drug Screen. Data for the cln2 rad14 strain (AID 165).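 Also: 0% = growth equal to vehicle treated cultures.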 The following applies: S. cerevisiae cln2 rad14 strain, at 50.0 µM, active compounds read high. The method in brief:
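Test compounds were added to cln2 rad14 yeast cultures; inhibition of growth was then determined by comparison with vehicle treatment.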

Assay [5] is described as follows: NCI Yeast Anticancer Drug Screen. Data for the bub3 strain (AID 167). The following applies: S. cerevisiae bub3 mutant strain, at 50.0 µM, active compounds read high. The method in brief:
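Whole-cell yeast assay. The mutant strain was incubated with compounds, and growth inhibition was determined by comparison with vehicle-treated cells.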

Assay [6] in a line: NCI Yeast Anticancer Drug Screen. Data for the mlh1 rad18 strain (AID 175). The following applies: S. cerevisiae mlh1 rad18 strain growth inhibition; at 50.0 µM; active compounds read high. The method in brief: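 Inhibition values reflect reduced growth of mutant yeast versus vehicle-treated controls following compound exposure; the mutations affect DNA damage repair.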

The panel holds about 79,000 compounds, 15% with a hit somewhere; the sample as a whole holds those more often. A number with no mark means an inactive call. The source made the active and inactive calls. Rule as the data show it: active = growth inhibition above about 70%; inactive = the rest.

In the case of `CC(=O)Nc1ccc(/C=C2\SC(=S)N(C=C(C#N)C#N)C2=O)cc1`, the growth inhibition in assay [1] is 3.95%; in assay [2] it was 12.2%; in assay [3] it was -10.4%; in assay [4] it was 38.5%; in assay [5], 15.2%; in assay [6], -2.35%.
Take `O=C1c2c(nc3ccccc3c2-c2ccccc2)CN1Nc1ccccc1`: the growth inhibition was -12% in assay [1]; -24.9% in assay [2]; -9.45% in assay [3]; 5.65% in assay [4]; -37.7% in assay [5]; -19.4% in assay [6].
On to `COc1ccc(C(C#N)N(C)C)cc1OC` (stereo not given), for which the growth inhibition in assay [1] was -16.9%; in assay [2], -13.6%; in assay [3] it was 8%; in assay [4] it was -15.1%; in assay [5] it was 0.75%; in assay [6], 5.15%.
Take `COc1ccc2cc1Oc1cc3c(cc1OC)CC[N+](C)(C)C3Cc1ccc(cc1)Oc1c(OC)c(OC)cc3c1C(C2)[N+](C)(C)CC3` (stereo not given): the growth inhibition in assay [1] is -29.4%; in assay [2], -16.4%; in assay [3] it was -46.2%; in assay [4], 10.8%; in assay [5], -22.9%; in assay [6] it was -19.3%.
Regarding `CN1CCN(C(=S)N(C)C(=O)c2ccc(Cl)cc2)CC1`, the growth inhibition was 13.3% in assay [1]; -20.1% in assay [2]; -20.3% in assay [3]; 19.1% in assay [4]; -22.9% in assay [5]; -9.65% in assay [6].
On to `C=CCNC(=S)/N=C/c1c(C(=O)OCC)[nH]n(-c2ccccc2)c1=O`, for which the growth inhibition in assay [1] is -27.8%; in assay [2], -19.5%; in assay [3], -44.8%; in assay [4], -32.8%; in assay [5], -26%; in assay [6], -54.6%.
Consider `CCOC(=O)CCC1(C(=O)OCC)CCCCC1=O` (stereo not given), for which the growth inhibition in assay [1] was -16.9%; in assay [2], -20.4%; in assay [3], -48.5%; in assay [4], -16.9%; in assay [5], -25.4%; in assay [6], -23.1%.
In the case of `CN1CCCCC1=O`, the growth inhibition in assay [1] was -0.15%; in assay [2], -2.6%; in assay [3], 6.15%; in assay [4], 8.65%; in assay [5] it was 8.65%; in assay [6], 9.8%.
Take `NC(=O)CCn1ccc2ccccc21`: the growth inhibition is 0.5% in assay [1]; -5.8% in assay [2]; 0% in assay [3]; -1.25% in assay [4]; 5% in assay [5]; -0.85% in assay [6].
In the case of `Cc1cc(S(=O)(=O)Nc2n[nH]c(Nc3ccccc3)n2)c(SCC(=O)O)cc1Cl`, the growth inhibition in assay [1] was 11.3%; in assay [2] it was 52.8%; in assay [3] it was 51.2%; in assay [4] it was -0.25%; in assay [5], -4.2%; in assay [6] it was 23.1%.
As to `CCc1nnc(CC)n1NCCCC(=O)O`, the growth inhibition was 26.3% in assay [1]; 24.2% in assay [2]; 20.8% in assay [3]; 18.2% in assay [4]; 24.9% in assay [5]; 15.7% in assay [6].
Take `O=C(O)c1cccnc1-c1ccccc1`: the growth inhibition in assay [1] is -3.95%; in assay [2] it was 23.6%; in assay [3], -9.85%; in assay [4] it was -4.7%; in assay [5], -12.9%; in assay [6], -12.2%.
As for `COc1cc(C(=O)C/C(CCC(=O)Nc2ccc(Cl)cc2Cl)=N/Nc2nnc(C)n2N)ccc1O`, the growth inhibition in assay [1] was -19.6%; in assay [2], -4.2%; in assay [3], -25.6%; in assay [4] it was 13.4%; in assay [5], 7.1%; in assay [6], -5.05%.
`CC(NC(=O)C(CC(=O)OCc1ccccc1)NC(=O)OCc1ccccc1)c1ccccc1` (stereo not given): the growth inhibition in assay [1] is 9.5%; in assay [2] it was -20.5%; in assay [3] it was 9.15%; in assay [4], -21.6%; in assay [5], -17.4%; in assay [6], -1.3%.
With `O=c1c(-c2ccc(O)cc2)coc2cc(OC3OC(CO)C(O)C(O)C3O)cc(O)c12` (stereo not given), the growth inhibition in assay [1] was -35.5%; in assay [2] it was -26.8%; in assay [3] it was -40.8%; in assay [4], -10.7%; in assay [5] it was -60.2%; in assay [6], -83.3%.
Regarding `N#CC12CC3(CCC1CCC1(C2)OCCO1)OCCO3` (stereo not given), the growth inhibition was -13.8% in assay [1]; 2.65% in assay [2]; -3.9% in assay [3]; -6.65% in assay [4]; 4.3% in assay [5]; -1% in assay [6].
Regarding `CC(=O)Nc1nc(NC(C)=O)c2[nH]c(CO)nc2n1`, the growth inhibition in assay [1] is -4.2%; in assay [2] it was -10.4%; in assay [3], -11.8%; in assay [4], -33.6%; in assay [5] it was -61.3%; in assay [6], -11.7%.
As for `O=C(CC(=O)N(C(=O)c1ccccc1)c1ccc(Cl)cc1)N/N=C\c1ccccc1O`, the growth inhibition in assay [1] is 1.35%; in assay [2], -5.4%; in assay [3] it was 5.45%; in assay [4] it was -1.85%; in assay [5], 19.9%; in assay [6] it was -15.4%.
For `Cc1cc(O)c(/C=N/C(=O)NN)c(=O)o1`, the growth inhibition is -40.6% in assay [1]; -11.1% in assay [2]; -20.1% in assay [3]; -22.4% in assay [4]; -22.5% in assay [5]; -42.5% in assay [6].
Turning to `N#CCCc1c(-c2ccccc2)nc(N)[nH]c1=O`, the growth inhibition is 2.35% in assay [1]; 0.85% in assay [2]; 2.75% in assay [3]; -38.4% in assay [4]; -14.6% in assay [5]; -9.75% in assay [6].
Consider `Nc1ccccc1S(=O)O`, for which the growth inhibition in assay [1] was -4%; in assay [2], 8.55%; in assay [3], 14.9%; in assay [4], 7.7%; in assay [5] it was -25.9%; in assay [6], 13.1%.
Regarding `O=C(Nc1ccc2ccccc2c1)c1ccc(Cl)cc1Cl`, the growth inhibition in assay [1] was -12.1%; in assay [2] it was 14.2%; in assay [3] it was -0.7%; in assay [4], -2.85%; in assay [5] it was 2.45%; in assay [6], -14.8%.
Consider `CC1(C)CC2(C)NCCN2C(=S)N1` (stereo not given), for which the growth inhibition was 3.25% in assay [1]; 2.3% in assay [2]; 15.8% in assay [3]; 12.2% in assay [4]; -5.45% in assay [5]; -7.8% in assay [6].
As for `CCC(C(N)=O)C(N)=O`, the growth inhibition in assay [1] was -20.1%; in assay [2] it was -27.9%; in assay [3] it was -34.5%; in assay [4] it was 15.8%; in assay [5], -1.3%; in assay [6], -6.1%.
As for `O=C1CC[C@H]2[C@@H]3N1c1ccccc1[C@@]31CCN3C/C(=C/CBr)[C@@H]2C[C@H]31`, the growth inhibition is 21.4% in assay [1]; -3.05% in assay [2]; 6.25% in assay [3]; 19.4% in assay [4]; -1.8% in assay [5]; 11.1% in assay [6].
`Cc1ccc(/C(O)=C/c2nc3ccccc3oc2=O)cc1`: the growth inhibition in assay [1] is 20.2%; in assay [2], 35.4%; in assay [3], -7.5%; in assay [4], -18.7%; in assay [5], 25.9%; in assay [6], 0.85%.
In the case of `CC1(C)COCOC1c1ccccc1` (stereo not given), the growth inhibition in assay [1] is -6.2%; in assay [2], 11.3%; in assay [3] it was -21.4%; in assay [4], -11.8%; in assay [5], -1%; in assay [6] it was 6.4%.
Regarding `Cc1ccccc1NS(=O)(=O)c1c(N)ncn1C`, the growth inhibition was -5.2% in assay [1]; 3.55% in assay [2]; -0.9% in assay [3]; -29.3% in assay [4]; -0.65% in assay [5]; 5.25% in assay [6].
Consider `C#CCNC(=O)NC(CCCCNC(=O)OCc1ccccc1)C(=O)OCc1ccccc1` (stereo not given), for which the growth inhibition in assay [1] is -7.05%; in assay [2], 2.9%; in assay [3], -10.8%; in assay [4], 10.3%; in assay [5] it was 3.55%; in assay [6], -4.8%.
Take `Cc1ccc(C2=CSc3ccccc3N2)cc1`: the growth inhibition was 24.8% in assay [1]; 38% in assay [2]; 45.6% in assay [3]; -13.9% in assay [4]; 62.5% in assay [5]; 29.2% in assay [6].
Consider `Cc1cccc(Cl)c1N=Nc1c(C)nn(C(N)=S)c1C`, for which the growth inhibition in assay [1] was 29.8%; in assay [2] it was 8.75%; in assay [3], 38%; in assay [4] it was -33%; in assay [5], -0.55%; in assay [6], 17.1%.
Take `CCCCC(CC)(CO)CCC` (stereo not given): the growth inhibition was -8.75% in assay [1]; -19% in assay [2]; -13.7% in assay [3]; 2.55% in assay [4]; -9.45% in assay [5]; 4% in assay [6].
On to `C=CCN=C(N)SCCN(CCSC(N)=NCC=C)C(N)=O`, for which the growth inhibition in assay [1] was 36.1%; in assay [2], 10.7%; in assay [3], 36.2%; in assay [4], 34.2%; in assay [5], 4.05%; in assay [6] it was 13.1%.
For `CCCCOc1c(Cl)cc(Cl)cc1-c1ccccc1`, the growth inhibition in assay [1] is 14.7%; in assay [2] it was 9.6%; in assay [3] it was 2.55%; in assay [4] it was -18.2%; in assay [5] it was 18.5%; in assay [6], 2.25%.
Take `COc1ccc(Cl)cc1NC(=O)Nc1ccc(SC)cc1`: the growth inhibition in assay [1] is 24.1%; in assay [2], 50.6%; in assay [3], 56.5%; in assay [4], 20.8%; in assay [5], 33%; in assay [6] it was 35.5%.
As to `CCOC(=S)SC1OC(COC(C)=O)C(OC(C)=O)C(OC(C)=O)C1OC(C)=O` (stereo not given), the growth inhibition is 57.5% in assay [1]; 11.4% in assay [2]; 55.2% in assay [3]; 45.8% in assay [4]; 17.2% in assay [5]; 10.7% in assay [6].
`O=c1c2cc(Br)ccc2n(C2OC(CO)C(O)C(O)C2O)c(=S)n1-c1ccccc1` (stereo not given): the growth inhibition in assay [1] is 30.6%; in assay [2], 28.4%; in assay [3], 31.7%; in assay [4] it was 34.5%; in assay [5] it was 50.5%; in assay [6], 24.9%.
In the case of `CC1(C)CC(Nc2ccc(Nc3ccccc3)cc2)CC(C)(C)N1`, the growth inhibition was -4.35% in assay [1]; -6.3% in assay [2]; -11.3% in assay [3]; -9.8% in assay [4]; -2.1% in assay [5]; -19.8% in assay [6].
On to `COc1ccc(/C=C(\C2=NC(=O)CS2)c2nc3ccccc3[nH]2)cc1`, for which the growth inhibition was -0.35% in assay [1]; -4.2% in assay [2]; -20.1% in assay [3]; -3.9% in assay [4]; -20.4% in assay [5]; -24.9% in assay [6].
Turning to `O=c1c2cnccc2cc2n1CCc1c-2[nH]c2ccccc12`, the growth inhibition is 88.4% (active) in assay [1]; 89.3% (active) in assay [2]; 88.8% (active) in assay [3]; 90.2% (active) in assay [4]; 69.8% in assay [5]; 86.4% (active) in assay [6].
